Assay outcomes from PubChem BioAssay.
PNC assembly inh = High Content Assay for Compounds that inhibit the Assembly of the Perinucleolar Compartment; 3.1% of 140,000 active; activity change (PNC), negative = inhibition, % at 10 µM; PC3M PTB-GFP, PNC prevalence imaging, 16 h; stronger effect = lower value; AID 2417, 2010;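 active = readout at or below -70, meaning at least 70% loss of cells showing the perinucleolar compartment, a nuclear body marking cancer cells; inconclusive = readout between -30 and a set limit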;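 also: plate controls were DMSO wells for no effect and camptothecin positive control wells for full effect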
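Read-out is percentage of cells bearing a perinucleolar compartment, from automated 20x imaging of fixed, Hoechst-stained PC3M PTB-GFP cells. Cells were seeded 4 h, then exposed 16 h to compound (23 nl of library stock) in duplicate plates.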
IMPase inh = qHTS Assay for Identifying the Cell-Membrane Permeable IMPase Inhibitors; CHO-M1 cells, IP1 accumulation, HTRF TR-FRET ratio; inhibition (IP1 accumulation), % at 46.1 µM; 120,000 tested, under 10 active; active = well fitted curve in the direction sought with a large enough effect in the signal ratio, not every such curve was filed as active; inconclusive = small, poorly fitted or top-dose-only effect, or a change in a side signal; inactive = no such curve, though single readings can be large or run the other way; the % refers to the signal ratio;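 also: cells stimulated with carbachol in lithium chloride buffer; plate controls were DMSO basal wells for no effect and reference inhibitor wells for full effect; higher means more IMPase inhibition seen as more IP1 and lower FRET ratio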
Target sequence (P97697 whole entry, looked up): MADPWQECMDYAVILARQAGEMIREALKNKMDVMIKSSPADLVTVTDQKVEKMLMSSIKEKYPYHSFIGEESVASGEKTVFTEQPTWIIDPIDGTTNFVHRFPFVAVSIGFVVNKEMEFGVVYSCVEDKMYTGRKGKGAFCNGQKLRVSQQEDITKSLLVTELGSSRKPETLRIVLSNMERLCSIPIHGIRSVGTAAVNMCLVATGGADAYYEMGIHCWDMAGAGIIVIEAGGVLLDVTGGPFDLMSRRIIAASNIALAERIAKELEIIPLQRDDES
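In this qHTS, compounds (final up to 46 uM) act on CHO-M1 cells that are then activated through the M1 receptor with carbachol, in pH 7.4 buffer containing 50 mM LiCl, for 30 min. IP1 accumulation is quantified by the IP-One immunoassay.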
ALDH1A1 inh = qHTS Assay for Inhibitors of Aldehyde Dehydrogenase 1 (ALDH1A1); Purified ALDH1A1, NADH fluorescence, propionaldehyde substrate; Potency, µM (highest dose often 75.3 µM), without a hit: at the highest dose activity, negative = inhibition, hits mostly inhibitors; Aldehyde dehydrogenase 1A1 (Homo sapiens), P00352; 7.3% of 220,000 active; AID 1030, 2008;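 also: potency is read from the fitted curve at half-maximal effect; plate controls were no enzyme wells and a reference inhibitor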
ALOX12 inhib = qHTS Assay for Inhibitors of 12-hLO (12-human lipoxygenase). Polyunsaturated fatty acid lipoxygenase ALOX12 (Homo sapiens), P18054. purified 12-hLO, xylenol orange hydroperoxide absorbance. Potency, µM (top dose mostly 57.1 µM), without a hit: at the top dose activity change, negative = inhibition, actives largely listed as inhibitors. 0.12% of 150,000 active; active = well fitted curve in the direction sought with a large enough effect; inconclusive = small, poorly fitted or top-dose-only effect, or another doubt; inactive = no such curve, though single readings can be large; an effect the other way counts as inactive or inconclusive; also: potency is read from the fitted curve at half-maximal effect; nearly all actives have a fitted effect of over 55% in size
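Purified human 12hLO (150 nM), preincubated 15 min with compound, then 40 uM arachidonic acid for 30 min, room temperature, Hepes pH 7.0 with 0.01% Triton X-100. Hydroperoxide detected by ferrous iron/xylenol orange; 573/405 nm absorbance ratio gives reaction progress.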
HPGD inh = qHTS Assay for Inhibitors of HPGD (15-Hydroxyprostaglandin Dehydrogenase) | purified HPGD, NADH fluorescence kinetic, PGE2 substrate | AID 894, 2007 | Potency, µM, without a hit: at the top dose activity change, negative = inhibition, usual class: inhibitors | 4.3% of 150,000 active | 15-hydroxyprostaglandin dehydrogenase [NAD(+)] (Homo sapiens), P15428; also: potency is read from the fitted curve at half-maximal effect
Target sequence (P15428 whole entry, looked up): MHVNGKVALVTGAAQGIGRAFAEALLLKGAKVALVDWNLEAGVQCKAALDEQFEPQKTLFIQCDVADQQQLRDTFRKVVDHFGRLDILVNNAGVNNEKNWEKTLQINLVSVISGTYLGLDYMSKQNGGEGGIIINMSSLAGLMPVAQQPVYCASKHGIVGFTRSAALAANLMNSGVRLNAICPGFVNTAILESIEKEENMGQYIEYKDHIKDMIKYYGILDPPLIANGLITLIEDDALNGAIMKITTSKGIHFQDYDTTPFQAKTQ
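NADH formation kinetics: reaction with 30 uM PGE2 and 1 mM NAD+ (final), 20 nM enzyme, Tris-HCl pH 8 with Tween 20, after 15 min compound preincubation at room temperature. Fluorescence change, last versus first of five reads.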
IMPase Li inh = qHTS Assay for Identifying the Cell-Membrane Permeable IMPase Inhibitors: Potentiation with Lithium. Potency, µM (top dose mostly 59.4 µM), inactives show at the top dose activity, negative = IMPase inhibition, usual class: inhibitors. AID 1457, 2008. 0.35% of 210,000 active. CHO-M1 cells, IP1 TR-FRET (IP-One), carbachol + lithium; active = well fitted curve in the direction sought with a large enough effect; inconclusive = small, poorly fitted or top-dose-only effect, or another doubt; inactive = no such curve, though single readings can be large; an effect the other way counts as inactive or inconclusive;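 also: IP1 builds up when IMPase is blocked and the TR-FRET signal falls; potency is read from the fitted curve at half-maximal effect; plate controls were basal vehicle for no effect and high inhibitor control for full effect; nearly all actives have a fitted effect of over 50% in size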
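Test compounds were applied to CHO-M1 cells previously cultured for 16–30 h at 2000 per well. A small lithium amount accompanied them; after 30 min at 37C, IP1 was quantified by TR-FRET.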
The depositor's hits bear a star; ? = inconclusive; nt = no result given; [ ] = another dose, or the depositor's remark. In the library only some 11% were active in any assay of this set; here they are far more common. Unless noted, calls follow the shape of the dose curve; as a rule, active = well fitted inhibition curve with a large enough effect (not every such curve was filed as active); inconclusive = small, poorly fitted or top-dose-only effect, or another doubt; inactive = no such curve, though single readings can be large or run the other way. Unless noted, % is scaled to controls: 0 for no effect and ±100 for the full control effect.

SMILES | PNC assembly inh | IMPase inh | ALDH1A1 inh | ALOX12 inhib | HPGD inh | IMPase Li inh
O=c1cnc2cncnc2n1Cc1ccccc1 | nt | nt | 4µM* | nt | nt | 2%
COc1ccccc1CNCCCCCCNCCCCCCCCNCCCCCCNCc1ccccc1OC | nt | 19 | 5% | 7% | 7% | 11%
[O-]/[N+](=C\c1ccc(OC(F)F)cc1)c1ccccc1 | 44 | -3 | 7.9µM* | -2% | -24% | -11%[38.3 µM]
COc1cccc([C@@H]2Oc3ccc(Br)cc3C(=O)[C@H]2OC(=O)Nc2cc(OC)c(OC)c(OC)c2)c1 | nt | nt | -2% | nt | -9% | 1%
COc1ccc(-c2ccc(SCC(=O)c3cccs3)nn2)cc1OC | nt | nt | -23% | nt | nt | 22%
c1ccc(-c2noc(CC3CCCCC3)n2)cc1 | nt | nt | -17% | nt | nt | 18%
COc1cc2c(cc1NC(=O)c1cccc(S(=O)(=O)N(C)C)c1)oc1ccccc12 | -107* | nt | ? | -2% | ? | -4%
CCCCC(=O)NC(=S)NNC(=O)CC | -94* | 5 | 22µM* | -3% | -12% | 4%
CCCN1C2=C(C(=O)CC(C)(C)C2)C(c2ccc(F)cc2)C2=C1c1ccccc1C2=O (stereo not given) | 50 | -5 | ? | 0% | 35µM* | 32%[38.3 µM]
Cc1ccc(C2NC(=O)NC(O)(C(F)(F)F)C2C(=O)c2ccccc2)o1 (stereo not given) | -26 | -5 | 8.9µM* | 6% | -9% | 11%
O=C(N/C=C/c1ccco1)NCc1ccccc1 | nt | nt | 22µM* | nt | nt | -2%
O=C(OCc1ccc(F)cc1)c1ccc2c(c1)-c1ccccc1C2=O | 47 | 2 | 5% | -3% | -11% | 2%[38.3 µM]
Cc1ccc(NC(N)=S)cc1 | 11 | nt | -3% | -4% | -7% | 3%
S=c1[nH]nc(-c2ccccc2)n1/N=C/c1ccc(-c2ccccc2Cl)o1 | -100* | nt | 7% | 1% | 3.2µM* | 20%
CC(=O)c1ccc(NC(=O)Cn2nc(C(F)(F)F)c3c2CCC3)cc1 | nt | 7 | nt | nt | nt | nt
COc1ccc(-c2cc(C(=O)NN)[nH]n2)cc1 | 1 | nt | 20µM* | -6% | -6% | 11%
COC(=O)CCC(=O)Nc1cc(S(=O)(=O)Nc2ccc(Cl)cc2)ccc1N1CCOCC1 | ? | 3 | 20µM* | -21% | ? | -4%
Cc1ccc(N2NC(C)(c3cccs3)NC2=S)cc1 (stereo not given) | 32 | nt | 18µM* | ? | -21% | 7%
Cc1ccc(NC(=O)C(c2ccccc2)N(C)C)cc1Cl (stereo not given) | nt | nt | 1.4µM* | nt | nt | 17%
CCN1CCN(C(=O)C(N)Cc2ccccc2)CC1 (stereo not given) | nt | nt | 4% | nt | nt | 0%
Cc1cc(C)cc(NC(=O)c2ccccc2CC[N+](=O)[O-])c1 | 30 | -15[1.84 µM] | 2.8µM* | 1% | -18% | 35%[38.3 µM]
Cc1nnc(SCC(=O)NCC2CCCO2)n1-c1ccccc1 (stereo not given) | -118* | -10 | ? | 4% | -19% | -12%[38.3 µM]
COC(=O)NC(/C(C(=O)OC)=C(\C)NCc1ccccc1)c1ccc(F)cc1 (stereo not given) | nt | nt | -16%[13.5 µM] | nt | nt | nt
COc1cccc(-c2nc(SCC(=O)NC3CCCC3)c(-c3ccccc3)[nH]2)c1 | nt | 11 | nt | nt | nt | nt
CCCCNC(=S)N(C)/N=C/c1ccc(F)cc1 | -21 | nt | 3% | -1% | 28µM* | -3%
SMILES | PNC assembly inh | IMPase inh | ALDH1A1 inh | ALOX12 inhib | HPGD inh | IMPase Li inh
Cn1cccc1C(=O)N1CCC2(CCCN(Cc3nccs3)C2)CC1 | nt | nt | -3% | 1% | -1% | 30%
CCN(CC)C(=O)CSc1nc2c(sc(=S)n2Cc2ccco2)c(=O)n1-c1ccccc1 | 18 | ? | 6.3µM* | -11% | -9% | -10%[38.3 µM]
CCCCCCCCCCCCCCCC(=O)NC(C)C | nt | 1 | -2% | -2% | -3% | 4%
Cn1c(=O)c2[nH]c(COCc3nc4c([nH]3)c(=O)n(C)c(=O)n4C)nc2n(C)c1=O | nt | nt | 10%[13.5 µM] | 2%[11.4 µM] | -5% | -7%
CC(=O)c1oc2ccccc2c1NC(=O)CCCN1C(=O)c2ccccc2C1=O | 13 | 7 | 21% | -4% | -15% | 13µM*
Cc1ccc(S(=O)(=O)/C(=C/Cl)NC(=O)c2ccccc2)cc1 | 10 | nt | 7.9µM* | -2% | -3% | 2%
CCOC(=O)c1cc(C)sc1/N=C/C1C(=O)CC(C)(C)CC1=O | ? | nt | 13µM* | 1% | -2% | -6%
O=C(NCCCNC(=O)c1cccs1)c1cccs1 | ? | -5 | 7% | 0% | -8% | 10%[38.3 µM]
CCn1cc(C(=O)N2CCN(c3ccc(OC)cc3)CC2)c(=O)c2cc(S(=O)(=O)N3CCCCC3)ccc21 | nt | nt | 11µM* | nt | nt | 13%
Cc1nc(Nc2ccc(Cl)cc2)c2nnn(Cc3ccccc3)c2n1 | nt | nt | ? | nt | nt | -22%
O=C(CC(Nc1ccc(F)cc1)C(=O)O)c1ccccc1 (stereo not given) | ? | 8 | ? | -3% | -6% | 22%[38.3 µM]
Cc1cc(C)n(-c2nc3cc(Cl)c(Cl)cc3nc2Nc2c(C)cccc2C)n1 | nt | -3 | nt | nt | nt | nt
Cn1cccc1/C=C1\SC(=S)N(NC(=O)c2ccccc2)C1=O | 82 | nt | -17% | -17% | -13% | -6%
COc1ccc(-c2cc(C(=O)NN)n(-c3ccccc3)n2)cc1 | 14 | 3 | 8.9µM* | 2% | -14% | 7%
COc1cccc(N2CCN(C(=O)C3CCC(CNS(=O)(=O)c4ccc(Br)s4)CC3)CC2)c1 (stereo not given) | nt | 15 | nt | nt | nt | nt
Cc1ccc(C2(C)NC(=O)N(CC(=O)NCc3cccs3)C2=O)cc1 (stereo not given) | -108* | nt | 2% | -10% | ? | -9%
O=[N+]([O-])c1ccccc1S(=O)(=O)N1CCN(Cc2ccc3c(c2)OCO3)CC1 | nt | nt | ? | nt | nt | 10%
CC1(C)OC2C[C@](O)(C(N)=O)C[C@H](O)[C@H]2O1 (stereo not given in full) | nt | nt | 6% | 0% | 0% | 20%
Cn1nc([N+](=O)[O-])nc1N1CCOCC1 | -11 | nt | 2% | 1% | -9% | -5%
Cc1ccc(C(=O)NC(=S)NCC2CCCO2)cc1[N+](=O)[O-] (stereo not given) | nt | nt | 14µM* | nt | nt | 4%
S=c1[nH]nc(-c2ccc(Br)cc2)n1Cc1ccccc1 | nt | nt | ? | nt | nt | 20%
